Reference: PubChem BioAssay (NCATS)
Results filed as inconclusive are left out. The source made the active and inactive calls. Unless noted, the call rests on the fitted dose curve; in most records, active means well fitted curve in the direction sought with a large enough effect; inconclusive means small, poorly fitted or top-dose-only effect, or another doubt; inactive means no such curve, though single readings can be large; an effect the other way counts as inactive or inconclusive.

What was measured:
[1] = qHTS to identify inhibitors of the type 1 interferon - major histocompatibility complex class I in skeletal muscle: primary screen against the NCATS Mechanism Interrogation Plate v5.0 (MIPE) Libary (AID 1347411); further: nearly all actives have a fitted effect of over 65% in size; further: potency means the concentration at half of the fitted maximal effect
In short: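 Immortalized human myoblasts (C25cl48) with HiBit knocked into endogenous HLA-B*08:01 were stimulated with 4 ng/ml IFN-beta and given compounds in 11-point 1:3 titration from 46 uM. After 24 h at 37 C, lytic HiBiT luminescence was read.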

[2] = molecular target: Glutathione peroxidase 1 (Homo sapiens) (UniProt P07203); assay: Primary qHTS Assay for Inhibitors of Recombinant Selenoprotein Glutathione Peroxidase 1 (GPX1) (AID 1845191); further: nearly all actives have a fitted effect of over 65% in size
Glutathione peroxidase 1 (Homo sapiens), sequence (P07203 whole entry, looked up): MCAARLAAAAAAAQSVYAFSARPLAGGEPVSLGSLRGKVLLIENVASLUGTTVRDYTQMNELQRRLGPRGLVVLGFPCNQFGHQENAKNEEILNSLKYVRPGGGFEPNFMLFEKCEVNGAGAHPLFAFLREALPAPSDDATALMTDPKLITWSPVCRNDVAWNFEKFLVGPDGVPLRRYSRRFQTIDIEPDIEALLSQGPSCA
In short: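 GR-coupled assay: compounds preincubated 30 min at room temperature with GPX1, then reaction started with CHP; final 10 nM GPX1, 1 mM GSH, 0.5 mM CHP, 0.5 mM NADPH, 100 nM GR, 0.01% BSA, pH 7.5 Tris buffer. NADPH fluorescence (340/450 nm) read at 0 and 15 min.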

[3] = molecular target: Phospholipid hydroperoxide glutathione peroxidase GPX4 (Homo sapiens) (UniProt P36969); assay: Primary qHTS Assay for Inhibitors of Recombinant Selenoprotein Glutathione Peroxidase 4 (GPX4) (AID 1845192); settings: outcome: dose series up to 50 µM unless noted; further: nearly all actives have a fitted effect of over 65% in size
Phospholipid hydroperoxide glutathione peroxidase GPX4 (Homo sapiens), sequence (P36969 whole entry, looked up): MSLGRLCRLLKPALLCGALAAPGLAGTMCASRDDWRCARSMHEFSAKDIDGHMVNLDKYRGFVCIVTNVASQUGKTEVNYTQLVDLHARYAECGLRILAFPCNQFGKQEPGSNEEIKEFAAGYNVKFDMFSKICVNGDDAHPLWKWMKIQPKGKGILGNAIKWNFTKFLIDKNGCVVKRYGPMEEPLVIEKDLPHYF
In short: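 GR-coupled assay: recombinant GPX4 preincubated 30 min with compound at room temperature; final 200 nM GPX4, 1 mM GSH, 0.5 mM cumene hydroperoxide, 0.5 mM NADPH, 100 nM GR, 0.01% BSA, pH 7.5 Tris. NADPH fluorescence (340/450 nm) read at 0 and 15 min.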

[4] = qHTS drug screen for cell cycle checkpoint inhibitors in PARPi-resistant BRCA-mutant ovarian cancer cell lines. (AID 1963452; calls by dose curve); settings: PEO1/OlaR viability, CellTiter-Glo luminescence, 96 h, stronger effect = lower value
In short: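 PEO1, PEO4 and PEO1/OlaR ovarian cancer cells, 600 per well, exposed 96 h at 37C to a dilution series. Viability read by CellTiter-Glo luminescence, normalized to DMSO and empty wells; activity summarized as Z-AUC.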

[5] = Primary qHTS for inhibitors of nuclear receptor binding SET domain protein 2 (NSD2) in an RCH-ACV wild type WT cells (2C) (AID 1645877); further: nearly all actives have a fitted effect of over 70% in size; further: potency means the concentration at half of the fitted maximal effect
[6] = Primary qHTS for inhibitors of nuclear receptor binding SET domain protein 2 (NSD2) in an isogenic RCH-ACV NSD2 p.E1099K mutant (9B) (AID 1645876); further: on the % scale 0 is the no-effect control and ±100 the full control effect; nearly all actives have a fitted effect of over 70% in size
[7] = measured here: PEO1 parental Z-AUC

Structure (SMILES) | Potency [1] | Potency [2] | Potency [3] | Z-AUC [4] | Z-AUC [4, 7] | Z-AUC ([4]; measured here: PEO4 Z-AUC) | Potency [5] | Potency [6]
CC(C)(c1ccc(OCC(O)CO)cc1)c1ccc(OCC(O)CCl)cc1 (configuration not stated) | inactive | inactive | inactive | 1.33 (inactive) | 0.733 | 1.22 |  | 
CO[C@H]1/C=C/O[C@@]2(C)Oc3c(C)c(O)c4c(O)c(c(/C=N\N5CCN(C6CCCC6)CC5)c(O)c4c3C2=O)NC(=O)/C(C)=C\C=C\[C@H](C)[C@H](O)[C@@H](C)[C@@H](O)[C@@H](C)[C@H](OC(C)=O)[C@@H]1C | 18.6 µM (active) | inactive |  | -0.749 (inactive) | -0.895 | -0.603 | 20.9 µM (active) | 
CS(=O)(=O)c1ccc([C@@H](CC2CCCC2)C(=O)Nc2nccs2)cc1 | inactive | inactive | inactive | 0.78 (inactive) | 0.607 | 0.595 |  | 
COC(=O)C1=C(C)NC(c2ncc(F)cc2F)=N[C@@H]1c1ccc(F)cc1Cl | 16.5 µM (active) | inactive |  | 1.3 (inactive) | 1.02 | 0.861 | 18.6 µM (active) | 
CC(C)(NS(=O)(=O)c1ccc2c(Cl)cnc(N=C(N)N)c2c1)C(=O)O | inactive |  |  | -0.917 (inactive) | 0.762 | 0.0928 |  | inactive
C=CC(=O)N1C[C@H](Nc2ncnc3[nH]ccc23)CC[C@@H]1C | inactive | inactive | inactive | -0.649 (inactive) | -0.501 | -0.666 | inactive | 
O=C(Nc1cnccc1Cl)N1CCN(Cc2ccc3c(c2)OC(F)(F)O3)CC1 | inactive | inactive | inactive | 0.437 (inactive) | 0.137 | 0.79 |  | 
COc1ccc(S(=O)(=O)NCc2ccc(C(=O)NCCc3ccc(Cl)cn3)cc2)cc1 | inactive | inactive | inactive | -2 (inactive) | -0.947 | -0.745 |  | 
CC(C)(CO)n1cc(C(=O)c2cncc(NC(=O)Cc3ccc(Cl)cn3)c2)c2cnc(N)nc21 | inactive | inactive |  | -0.173 (inactive) | 0.879 | 0.771 | inactive | 
CC(C)OC(=O)[C@H](C)N[P@](=O)(OC[C@H]1O[C@@H](n2ccc(=O)[nH]c2=O)[C@](C)(F)[C@@H]1O)Oc1ccccc1 | inactive | inactive | inactive | -0.0429 (inactive) | 0.659 | 0.765 |  | 
CC(C)C[C@H](NC(=O)[C@H](Cc1ccccc1)NC(=O)OCc1ccccc1)C(=O)C=O | inactive | inactive | inactive | 0.592 (inactive) | 0.57 | 0.338 |  | 
Nc1cc(COc2c(Cl)cc(C[C@H](N)C(=O)O)cc2Cl)c2oc(-c3ccccc3)nc2c1 | inactive | inactive | inactive | -1.13 (inactive) | -0.255 | -0.878 |  | 
CCCN(CCC)C(=O)C1=Cc2ccc(-c3ccc(C(=O)N4CCCC4)cc3)cc2N=C(N)C1 | inactive | inactive |  | 0.263 (inactive) | -0.15 | -0.0193 | 18.6 µM (active) | 
Cc1nc2cccc(N)c2c(=O)n1C1CCC(=O)NC1=O (configuration not stated) | inactive | inactive | inactive | 1.24 (inactive) | 1.14 | 1.38 |  | 
CCC(=O)OCC(=O)C1(OC(=O)CC)C(C)CC2C3CCC4=CC(=O)C=CC4(C)C3(F)C(O)CC21C (configuration not stated) | inactive | inactive | inactive | 0.365 (inactive) | 0.623 | -0.145 |  | 
C[C@H]1CN(C2COC2)CCN1c1ccc(Nc2cc(-c3ccnc(N4CCn5c(cc6c5CC(C)(C)C6)C4=O)c3CO)cn(C)c2=O)nc1 | inactive | inactive | inactive | -0.103 (inactive) | 0.727 | 0.518 |  | 
Nc1cccc2c1CN([C@H]1CCC(=O)NC1=O)C2=O | inactive | inactive | inactive | 0.0993 (inactive) | 0.928 | 1.07 |  | 
Nc1ncc(C(=O)NC2CN(C(=O)C3CC3)C2)c2ccc(-c3cccc(F)c3)nc12 | inactive | inactive | inactive | 1.21 (inactive) | 0.799 | 0.359 |  | 
O=C(Cc1ccccc1)Nc1nnc(CCSCCc2nnc(NC(=O)Cc3ccccc3)s2)s1 | inactive | inactive | inactive | 1.43 (inactive) | 1.23 | 1.41 |  | 
N[C@@H]1CN(c2c(F)cc3c(=O)c(C(=O)O)cn([C@@H]4C[C@@H]4F)c3c2Cl)CC12CC2 | inactive | inactive |  | 0.751 (inactive) | 0.374 | 0.877 | inactive | 
C=CC(=O)N[C@H]1CCOC[C@H]1Nc1ncc2cc(-c3c(Cl)c(OC)cc(OC)c3Cl)ccc2n1 | inactive | inactive | inactive | 1.21 (inactive) | 0.408 | 0.57 |  | 
CN[C@@H](C)C(=O)N[C@H](C(=O)N1CCC[C@H]1C(=O)Nc1snnc1-c1ccccc1)C1CCCCC1 | inactive | inactive | inactive | 1.43 (inactive) | 0.271 | -0.618 |  | 
